Measured values: PubChem BioAssay AID1259343 (VanderVen Lab, College of Veterinary Medicine, Cornell …, 2017)
Among all 6,200 compounds or so, about 2,900 (47%) were called active. So high a share suggests a set chosen from earlier hits. Some of the results follow. Unmarked numbers belong to inactive results. Rule as the data show it: active = inhibition above about 50%; inactive = the rest.

assay: Mycobacterium tuberculosis growth inhibition, primary screen (AID 1259343); details: inhibition: at 10 µM, stronger effect = higher value; outcome: 10 uM

Row | SMILES | inhibition
1 | Cc1ccc(F)cc1Oc1ccc2c(C3CC3)noc2n1 | 46.9%
2 | Cc1cc(=O)[nH]c(-n2nc(C)cc2NC(=O)C(c2ccccc2)c2ccccc2)n1 | 101% (active)
3 | O=S(=O)(NCCCNS(=O)(=O)c1ccc(Cl)cc1)c1ccc(Cl)cc1 | -18.2%
4 | Cc1cccc(CC(=O)N(C)CC2Cc3ccccc3O2)c1 (stereo not drawn) | 21%
5 | Cc1cccc(-c2nc3c(NCc4ccccc4)nccc3[nH]2)c1 | 68.2% (active)
6 | Fc1cccc(Cl)c1C1Nc2cccc3cccc(c23)N1 | -12.9%
7 | O=C1NC(=S)SC1=Cc1c(F)cccc1F | 74.2% (active)
8 | c1csc(COc2ccc3c(C4CC4)noc3n2)c1 | 82.4% (active)
9 | CC(C)Oc1ccc2c(=O)cc(-c3ccccc3)oc2c1 | 58.7% (active)
10 | O=C(CN1CCCC1c1ccccc1)Nc1cc(F)cc(F)c1 (stereo not drawn) | 2.2%
11 | Cc1ccc(C(=O)Nc2cc(C)nn2-c2nc(C)cc(=O)[nH]2)cc1 | 101% (active)
12 | CCN(C(=S)NC(=O)C1CC1)C1CCCCC1 | 20.5%
13 | NC(=S)Nc1ccc(Cl)cc1 | 7.09%
14 | CCOc1ccc(OCCOc2ccc(Cl)cc2)cc1 | 93.8% (active)
15 | Cc1nc2cc(NC(=O)C(C)Oc3ccc(Cl)cc3)ccc2o1 (stereo not drawn) | -4.42%
16 | Nc1ncc(Cc2ccc(F)cc2)s1 | 93% (active)
17 | O=S(=O)(Nc1cc(Cl)ccc1F)c1cc(Cl)ccc1Cl | 28.1%
18 | O=S(=O)(NC1CCN(C2CC2)CC1)c1cc(Cl)cc(Cl)c1 | 4.16%
19 | Fc1ccccc1CSc1ncnc2c1nnn2Cc1ccccc1 | 10.4%
20 | Cc1[nH]nc(C(=O)N(Cc2cccc(F)c2)CC2CCCO2)c1Br (stereo not drawn) | -6.44%
21 | CN1C(=O)C(=Cc2cccc(OCc3ccccc3Cl)c2)C(=O)N(C)C1=O | 14.1%
22 | N#Cc1ccc(S(=O)(=O)N2CCC(Cc3ccc(C(F)(F)F)cc3)CC2)cc1 | 71.7% (active)
23 | COc1cccc(C2c3c(oc4cc(C)c(C)cc4c3=O)C(=O)N2c2nccs2)c1OC (stereo not drawn) | -18.6%
24 | O=C(NC(=S)Nc1ccc(N2CCN(C(=O)c3ccccc3)CC2)cc1)c1ccco1 | 99.1% (active)
25 | O=[N+]([O-])c1cc(NS(=O)(=O)c2cc(Cl)cc(Cl)c2)ccc1Cl | 21.6%
26 | COc1ccc(-c2cc(C(=O)NCCN3CCCCC3)nc3c(-c4ccccc4)c(C)nn23)cc1 | 38.1%

Row | SMILES | inhibition
27 | COc1ccccc1OS(=O)(=O)CCS(=O)(=O)c1ccc(Cl)cc1 | 33.8%
28 | O=S1(=O)N(CCN2CC=C(c3c[nH]c4cc(F)ccc34)CC2)c2cccc3c2N1CCC3 | 12.6%
29 | CCc1c(C)nc2c(O)cccn2c1=O | 92.4% (active)
30 | OC(c1ccc(Cl)cc1)c1ncc(-c2cccc(F)c2)[nH]1 (stereo not drawn) | 8.73%
31 | Cc1ccc(NC2CCCN(C(=O)c3cc4ccccc4o3)C2)cc1C (stereo not drawn) | inactive
32 | Cc1[nH]n(-c2cccc(Cl)c2)c(=O)c1C=NCCc1ccccc1 | 72.9% (active)
33 | CN(C)C(=O)N1CCC(C(=O)Nc2ccc(Oc3ccccc3)cc2)CC1 | 81.9% (active)
34 | CCc1c(C)nc(-c2ccc(OC)cc2)nc1N1CCNCC1 | 42.7%
35 | CC(C)c1nc(CC(=O)N(C)Cc2ccc(C3CC3C)o2)cs1 (stereo not drawn) | 83.2% (active)
36 | Cc1cc(C)cc(CN2CCC(CCc3ccc(C(F)(F)F)cc3)CC2)c1 | -22.4%
37 | Oc1ccc(-c2csc(Cc3ccccc3)n2)cc1O | 30.3%
38 | CCCCOc1c(I)cc(CNCCN(C)C)cc1OCC | -1.94%
39 | Cc1nc(C)c(CN2CCC(C(=O)Nc3ccc(Oc4ccccc4F)cc3)CC2)nc1C | 82.5% (active)
40 | O=C(O)c1cnc(/C=C/c2cc(Cl)c3c(c2)OCCCO3)s1 | 85.9% (active)
41 | COc1cc(C(=O)N2CCOC(COc3cccc(C(F)(F)F)c3)C2)ccc1F (stereo not drawn) | 62.2% (active)
42 | CCCCn1nc(C)c(C(=O)Nc2cc(C)ccc2F)c1Cl | 60.1% (active)
43 | Cc1ccc(C(O)c2ncc(-c3cccc(F)c3)[nH]2)cc1 (stereo not drawn) | 11.8%
44 | COc1ccc(C2c3cccn3CCN2C(=O)Nc2cccs2)cc1 (stereo not drawn) | -1.32%
45 | c1ccc(Sc2c(-c3ccccc3)nc3ncccn23)cc1 | inactive
46 | Cn1cccc1C(=O)NS(=O)(=O)c1ccc(C#N)c(Cl)c1 | 15%
47 | CCN1CCc2c(sc(NC(=O)c3ccc(C(C)=O)cc3)c2-c2nc3ccccc3s2)C1 | 5.96%
48 | Cn1nnnc1SCc1ccc(Cl)c(Cl)c1 | 37.6%
49 | CCCc1cnc(-c2cnc3ccccc3c2)nc1 | 15.5%
50 | Cc1ccc(Cn2c(C)c(C(=O)Nc3ccc(C)cc3)sc2=O)cc1 | -16.4%
51 | S=c1ccss1 | 101% (active)
52 | Cc1ccn2c(=O)nc(SCCc3ccccc3)nc2c1 | 88.3% (active)

Row | SMILES | inhibition
53 | O=C(c1cc(COc2ccc3c(c2)CCCC3)on1)N1CCN(C2CCCC2)C(=O)C1 | 69.3% (active)
54 | COc1ccc(Cl)cc1C(=O)Nc1cc(C)nn1-c1nc(C)cc(=O)[nH]1 | 101% (active)
55 | CN(Cc1ccc(-c2ccc(Cl)cc2)o1)C(=O)CCl | 90.9% (active)
56 | O=C(NS(=O)(=O)C1CCCC1)c1ccc(F)c(F)c1 | 25.9%
57 | FC(F)Oc1ccc(NC(=S)Nc2cccnc2)cc1Cl | 92.8% (active)
58 | c1ccc2c(c1)[I+]c1ccccc1-2 | 101% (active)
59 | N#CC1(NC(=O)COc2ccc(C(=O)c3ccc(F)cc3)cc2)CCCCC1 | 99.2% (active)
60 | CN(Cc1ccc2nsnc2c1)Cc1nc(Cc2ccccc2Cl)no1 | 31.6%
61 | N#Cc1cnc(NCc2ccc(N3CCOCC3)c(F)c2)c(Cl)c1 | 5.19%
62 | Cc1cc(NC(=O)c2cccc3ccccc23)n(-c2nc(C)c(C)c(=O)[nH]2)n1 | -30.4%
63 | CC(C)CC(NC(=O)c1ccc(Cl)cc1Cl)C(=O)Nc1ncn[nH]1 (stereo not drawn) | 3.98%
64 | O=C(COc1ccc(F)cc1)N1CCOC(COCc2c(Cl)cccc2Cl)C1 (stereo not drawn) | 34%
65 | c1ccc(-c2nc(Nc3ccc4c(c3)OCCO4)c3ccccc3n2)cc1 | -17%
66 | Cn1c(=NN=Cc2ccc(OC(F)F)cc2)sc2ccccc21 | -24.6%
67 | CCOCCCNC(=O)NC(=O)CSc1nnc(Nc2ccc(C)cc2)s1 | 83% (active)
68 | CN(C)P(=Nc1ccc([N+](=O)[O-])cc1Br)(N(C)C)C(C)(C)C | 11%
69 | C#CCOc1cccc(NC(=O)CSC2CCS(=O)(=O)C2)c1 (stereo not drawn) | 84.6% (active)
70 | FC(F)(F)c1cc(-c2ccco2)nc2c1cnn2Cc1cccnc1 | 37%
71 | Cc1nonc1CN(C)C(=O)c1cc(COc2ccc(F)cc2Cl)on1 | 89.4% (active)
72 | CCc1ccc(Nc2nnc(SCC(N)=O)s2)cc1 | 36.7%
73 | CCc1cc(=O)[nH]c(-n2nc(C)cc2NC(=O)c2ccccc2SC)n1 | 99.7% (active)
74 | COc1ccc(CNC(=O)c2ccc(-c3cccc(Cl)c3)s2)cc1 | 54.9% (active)
75 | ClC1(Cl)CC1Cn1c(Cc2ccccc2)nc2ccccc21 (stereo not drawn) | 25.7%
76 | CCCCc1ccc(-c2csc(NC(=O)OC)c2C(N)=O)cc1 | 2.76%
77 | COc1cccc(C(=O)Nc2cc(-c3cccs3)nn2-c2nc(C)cc(=O)[nH]2)c1OC | 100% (active)
78 | Oc1c(N=Nc2ccc3c(c2)OCCO3)sc2ccccc12 | 38.8%

Row | SMILES | inhibition
79 | Clc1ccc(CSc2nnc(-c3ccco3)o2)cc1Cl | 88% (active)
80 | Cc1ccccc1CNCc1cn(-c2ccccc2)nc1-c1ccc2c(c1)OCO2 | 60.9% (active)
81 | COc1ccc(C=Nn2c(-c3ccc(Cl)cc3)csc2=N)cc1 | 60.1% (active)
82 | CC(C)NC(=S)NN=Cc1c(F)c(F)c(F)c(F)c1F | 82.9% (active)
83 | CCCC(C)NC(=O)CSc1nnc(Nc2ccc(CC)cc2)s1 (stereo not drawn) | 84.9% (active)
84 | Cc1cc(=O)[nH]c(-n2nc(C)cc2NC(=O)c2snnc2C)n1 | 99.6% (active)
85 | Nc1ccc(Cl)c(Cl)c1 | 85.7% (active)
86 | CC(C)=NNc1nc(Cl)c(C#N)c(Cl)c1Cl | 102% (active)
87 | Brc1ccc2c(c1)CN(Cc1ccc3c(c1)OCO3)CO2 | 1.53%
88 | O=C(Nc1ccc2c(c1)CN(C(=O)CCCc1cccs1)CC2)c1ccccn1 | 54.1% (active)
89 | CCCCSc1nnc2c(n1)OC=Nc1ccc(Br)cc1-2 | 82.3% (active)
90 | Cc1ccc(-n2ccnc(NCC(C)c3ccccc3)c2=O)cc1C (stereo not drawn) | 68.9% (active)
91 | NC(=S)Nc1ccc(F)c(Cl)c1 | 4.04%
92 | Fc1ccc(NN=C2c3ccccc3-c3ccccc32)cc1 | 44.1%
93 | O=S(=O)(Nc1ccc(Br)cc1F)c1ccc(Cl)c(C(F)(F)F)c1 | 88.3% (active)
94 | CCc1nc2c(OCCOc3ccc(F)cc3)cccn2c1N(C)C(=O)c1ccccc1F | 45.2%
95 | CC(CNC(=O)CCc1nnc(CCC2CCCCC2)o1)c1ccccc1 (stereo not drawn) | 57.9% (active)
96 | CC(C)c1nc(CS(=O)(=O)c2nc3cc(Cl)ccc3s2)no1 | 64.2% (active)
97 | CCOc1ccc(NC(=O)CSc2nc(=O)n3ccccc3n2)cc1 | 2.8%
98 | Cn1c(CSc2ccccc2)nc2ccccc21 | 39%
99 | Cc1cc(C(=S)N=P(N(C)C)(N(C)C)N(C)C)c(C)n1-c1ccccc1 | 98.9% (active)
100 | CC(C)(Oc1ccc(Cl)cc1)C(=O)NCc1ccoc1 | 24.1%
101 | O=C(CCC(=O)c1ccc(-c2ccccc2)cc1)NC1=NCCS1 | 33.8%
102 | COc1ccc(C2=NOC(CNCc3cccc(F)c3)C2)cc1 (stereo not drawn) | 76.2% (active)
103 | COCC(O)CN(C)C(=O)c1ccc(Oc2cccc(Br)c2)nc1 (stereo not drawn) | 85% (active)
